mHTT CaM bind = mutant huntingtin-calmodulin interaction inhibitors – biochemical, AlphaScreen, primary screen | AlphaScreen His-mHTT/GST-CaM binding, luminescence | 190,000 compounds, 3.6% hits | inhibition, % at 15 µM | AID 1671202, 2021;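 note: 0% = both proteins with DMSO and 100% = one protein alone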
Pf apPOL inh = Pf-apPOL inhibitors, biochemical, fluorescence; Plasmodium falciparum apicoplast DNA polymerase (apPOL); Recombinant Pf-apPOL, molecular beacon fluorescence, 1.5 h; inhibition, % at 10 µM; 210,000 compounds, 0.25% hits; AID 1794808, 2022
Numbers without * were called inactive; · = no result given. Only some compounds are listed: those with a hit (about 3.6% of all), similar ones and a draw of the others. Cut-off read from the data, not from the text of the source: active = inhibition above about 50%; inactive = the rest.

SMILES | mHTT CaM bind | Pf apPOL inh
O=c1cc(CCl)nc(-c2ccccc2)[nH]1 | 1 | 2
O=C(CCNc1ccc(F)c(Cl)c1)c1ccccc1 | -7 | 12
COc1cc(OC)c(OC)cc1C=C1Oc2cc(OCC(=O)OC(C)C)ccc2C1=O | -40 | -12
CC(C)Oc1ccc(-c2nc3s/c(=C\c4ccccc4F)c(=O)n3n2)cc1 | 4 | 1
CCOC(=O)C(=O)NC1CCc2[nH]c3ccc(C)cc3c2C1 (stereo not given) | 21 | 0
NC1=NC(=Nc2ccccc2)c2ccccc21 | 3 | -2
COc1cccc(N2CCN(C(=O)c3csc(-c4cccnc4)n3)CC2)c1 | 19 | -2
COc1ccc(C2CCC3(CCC(=O)N3CCOC(=O)C(C)C)CC2)cc1 (stereo not given) | 23 | -9
CCN1CCN(c2ncc3c(n2)CCN(Cc2cccc(Br)c2)C3)CC1 | 57* | 2
CCn1cc(-c2nc(C(=O)N3CCN(c4ccccc4)CC3)cs2)c2cccnc21 | 100* | -2
Cc1ccnc(N2CCC(C(=O)NCC3CCN(Cc4cccc(Cl)c4)CC3)CC2)n1 | 7 | 4
Nc1ccc(C(=O)c2ccc(N)c(N)c2)cc1N | 10 | -11
O=C(Nc1ccc(Cl)c(Cl)c1)c1ccc(F)c(S(=O)(=O)NCc2ccco2)c1 | 64* | -4
CCC(=O)N1CCN(c2ccc3c(c2)CCC3)C(=O)C1C (stereo not given) | -6 | -4
CCn1c(-c2cc(NC(=O)C3CC3)n[nH]2)cc2ccc(OC)cc21 | 27 | -4
O=C(CSc1cccc2cccnc12)Nc1ccccc1 | 0 | -1
Cc1ccc([N+](=O)[O-])c2c3c([nH]c12)C(=NCCO)CCC3 | 22 | 1
CC1(C)C(C=C(Cl)Cl)C1C(=O)Nc1ccc(I)cc1 (stereo not given) | 45 | -2
CCc1ccc(NC(=O)CSc2nc3c(c(=O)n2-c2ccc(Cl)cc2)SCC3)cc1 | 19 | 99*
CCOC(=O)C1=C(C)c2ccccc2OC1(CC)C(=O)OCC (stereo not given) | -50 | -4
O=C(Nc1ccc(F)c(Cl)c1)c1cc(S(=O)(=O)N2CCOCC2)ccc1F | -1 | 0
COc1ccc(OC)c(NC(=O)c2c(NCc3cccnc3)sc3c2CCCC3)c1 | 69* | -16
Cc1ccc(-c2nc(C(=O)NCc3ccc(F)cc3)cs2)n1C | 85* | -5
CC(C=NO)=NNc1ccccc1 | · | -1
O=C(NC(/C=C/c1ccccc1)c1cc([N+](=O)[O-])c2cccnc2c1O)C1CCCCC1 (stereo not given) | 30 | 10
SMILES | mHTT CaM bind | Pf apPOL inh
COc1ccc(C(=O)N2CCCC(COc3ccc(C(=O)N4CCCC4)cc3)C2)cc1F (stereo not given) | -2 | -2
Brc1ccc(-c2nn3c(-c4ccccn4)nnc3s2)o1 | 85* | ·
O=C(CSc1nnc(-c2ccco2)c(-c2ccco2)n1)Nc1cccc(Br)c1 | 100* | -3
Cc1ccc(NC(=O)c2ncn(-c3ccccc3C)n2)cc1C | 4 | -2
Cc1ccc2c(c1)NC(=O)c1cc(NC(=O)C3CC3)ccc1O2 | -3 | -8
COc1ccccc1N1CCN(CC(O)COc2ccc(C)c(C)c2)CC1 (stereo not given) | 38 | -2
COc1ccccc1NC(=O)N1CCc2nc[nH]c2C1 | -5 | -2
Cn1c(CN2CCN(C(=O)c3ccc([N+](=O)[O-])o3)CC2)nc2ccccc21 | -5 | 53*
COc1ccc(NC(=O)c2cc3c(n2C)CCN(Cc2ccc(F)cc2)C3)cc1 | 99* | -5
CSc1ccc(/C=C2\C(=O)Nc3ccc(Br)cc32)cc1 | 39 | 3
CC(C)S[C@@H]1O[C@H](CO)[C@H](O)[C@H](O)[C@H]1O | -5 | ·
c1coc(-c2nc3sc4c(NCCN5CCOCC5)ncnc4c3c3c2CCCC3)c1 | 24 | -5
CCOC(=O)Oc1cc2oc(=O)sc2cc1Br | 22 | 7
Cc1ccccc1CNC(=O)C1(C)CCCN(S(=O)(=O)c2ccccc2Cl)C1 (stereo not given) | -5 | 1
COc1ccccc1C1CC(c2ccc(Br)cc2)=NN1C(=O)c1cccnc1 (stereo not given) | 53* | -3
CCOc1ccc(CNC(=O)C2CCN(c3cc(=O)n(C)c(=O)n3C)CC2)cc1 | 30 | -5
O=C(C1CCCC1)N1CCCN(Cc2nc(-c3ccc(Cl)cc3)no2)CC1 | 16 | -9
O=C(COc1ccc(F)cc1)N1CCC(n2nc(-c3ccsc3)ccc2=O)CC1 | 92* | -4
CCc1cc2c3c(c1)C(C)=CC(C)(C)N3C(=O)C2=O | 72* | 6
Cc1cccc(NC(=O)COc2ccc(Br)cc2)n1 | -20 | -1
CC(=O)N1CCN(c2nc3c(s2)CC(C(=O)NCc2ccc(F)cc2F)CC3)CC1 (stereo not given) | 4 | -5
COc1ccccc1-c1noc(CCC(=O)N2CCc3nc4cc[nH]n4c(=O)c3C2)n1 | 7 | 1
COc1cccc2sc(N3CCc4ccccc4C3)nc12 | 93* | -8
Cc1ccc2c(S(=O)(=O)O)ccc(O)c2n1 | 24 | 0
Cc1ccnc(N2CCCC(C(=O)N3CC=C(c4ccccc4)CC3)C2)n1 (stereo not given) | 68* | -5
SMILES | mHTT CaM bind | Pf apPOL inh
CCN(Cc1ccccc1)C(=O)C1CCN(CCCc2ccccc2)CC1 | -2 | -8
CCOc1ccccc1NC(=Nc1nc(C)cc(C)n1)NC(C)=O | 37 | -2
CCNC(=O)C1CCN(c2nc3ccc(-c4ccc(OC)cc4)nc3s2)CC1 | 62* | 7
O=C(NCc1ccc(F)c(Cl)c1)C1CCCN(c2nccc3sccc23)C1 (stereo not given) | 19 | -13
CCOc1ccc(S(=O)(=O)N=C2C=C(Nc3ccccc3)C(=O)c3ccccc32)cc1 | 90* | 3
CCN1c2cc(C)ccc2-n2cccc2C12CCN(C(=O)NCc1ccco1)CC2 | 84* | -4
Cc1sc2ccc3sccc3c2[n+]1CCCS(=O)(=O)[O-] | -2 | ·
Cc1ccc(C2CCCN2C(=O)c2cc(C(F)(F)F)nn2C)cc1 (stereo not given) | 2 | 6
CS(=O)(=O)Oc1ccc2c(c1)OC(=Cc1cc(Cl)cc3c1OCOC3)C2=O | -5 | -6
O=C(Cn1[nH]c2c(cnc3ccc(Cl)cc32)c1=O)Nc1ccccc1F | 48 | -2
Cc1ccc(NC(NC(=O)c2cccc([N+](=O)[O-])c2)C(Cl)(Cl)Cl)c(C)c1 (stereo not given) | 62* | -2
O=[N+]([O-])c1ccccc1/C=C/CN1CCN(c2cccc(Cl)c2)CC1 | 59* | -3
O=C(Cn1ccc2ccccc21)N1CCC(COCc2ccccc2)CC1 | 58* | -16
O=C1C2C3C=CC(O3)C2C(=O)N1c1cc(C(F)(F)F)ccc1Cl (stereo not given) | -4 | -3
CNC(=O)/C(=C\c1ccc(Cl)cc1)NC(=O)c1ccco1 | 1 | -7
Cc1ccc(-c2cc(-c3ccc(F)cc3)c(C#N)c(N)n2)o1 | 88* | -4
Cc1ccc(-n2nc3cc(N)c(Cl)cc3n2)cc1 | 59* | 7
